Structures are written as SMILES. Hit rate of the full screen: of about 2,300 compounds, about 1,200 (52%) were called active. Not shown: some 34% with an inconclusive outcome. The set was probably picked from earlier hits. This is one part of the list. Values without a mark were called inactive. The call rests on the fitted dose curve; in most records, active means well fitted inhibition curve with a large enough effect; inconclusive means small, poorly fitted or top-dose-only effect, or effect the other way; inactive means no such curve, though single readings can be large or run the other way.
On the % scale 0 is the no-effect control and ±100 the full control effect; potency means the concentration at half of the fitted maximal effect.

This experiment can be described thus: Confirmation screen for delayed death inhibitors of the malarial parasite plastid, 48 hour incubation. Further: nearly all actives have a fitted effect of over 65% in size. The conditions noted are these: P. falciparum-infected erythrocytes, luciferase growth; series mostly up to 28.7 µM; activity change, negative = inhibition: at the top concentration. The text has this: The goal of this screen is to discover new antimalarial compounds that act by inhibiting the development of the apicoplast in the malarial parasite Plasmodium falciparum. The biochemical processes that make this organelle essential for erythrocytic stage parasites are not well understood. However, antibiotics, such as azithromycin and tetracycline, which target the apicoplast translational machinery, have a potent antimalarial effect. […] We have developed a cell-based assay that measures parasite growth based on the expression of an integrated copy of a firefly luciferase reporter. To detect small molecules that cause this "delayed death phenotype, erythrocytes infected with the luciferase-expressing parasites were incubated with compounds for either one or two generations, corresponding to 48 and 96 hours, respectively. Compounds that inhibit parasite growth in the second generation, but not the first, should be enriched in antimalarials that target the apicoplast. Growth inhibition is detected by a decrease in luciferase activity. MLPCN Grant: R21 NS059500 Assay Provider: David Fidock and Eric Ekland, Columbia University Keywords: NIH Roadmap, MLPCN, MLI, MLSMR, qHTS, NCGC, qHTS, malaria, luciferase, viability
Four microliters of culture medium (RPMI 1640 with 0.5% w/v Albumax (GIBCO), 24 mM sodium bicarbonate and 10 ug/mL gentamycin) were dispensed by a Multi-drop Combi into white solid 1536-well plates (Grenier) and 23 nL compound was added by a pin tool. Four microliters of infected erythrocytes (2% hematocrit, 0.1% parasitemia final concentration) in culture medium were dispensed and the plates incubated for 48 hours at 37 C in 5% CO2. Two microliters of luciferase detection reagent was added and luminescence was detected by a ViewLux (PerkinElmer) reader.
Regarding `C/C(CC(=O)NC1CCCCC1)=N\NC(=O)COc1ccc(C)cc1Br`, the “activity change, negative = inhibition” value was -22.2%.
As for `O=S(=O)(c1ccc(Cl)c(Cl)c1)c1snnc1-c1ccccc1`, the Potency is 12.6 µM (active).
On the same count and under the same terms, with `Cc1ccc[n+](CC(=O)Nc2ccc(C)c(C)c2)c1` the figure was 14.1 µM (active).
Still for that read-out and setting: the value for `CCOC(=O)N1C/C(=C\c2ccccc2)C(=O)/C(=C/c2ccccc2)C1` was 6.31 µM (active).
Turning to `Cc1ccccc1OCC(=O)NCCC1=CCCCC1`, the “activity change, negative = inhibition” value was -31.7%.
Turning to `O=C(CCl)NCc1c(Cl)cccc1-n1cccc1`, the Potency is 12.6 µM (active).
On the same count and under the same terms, the value for `CC1CN(C(=O)N2c3ccccc3Sc3ccccc32)CC(C)O1` (configuration not stated) was 14.1 µM (active); that for `CCCn1c(CN2CCN(C(=O)OCC)CC2)nc2cc(NC(=O)C(C)C)ccc21` was 11.2 µM (active).
For the compound `Cc1c(NC(=S)NC(=O)C(C)(C)C)c(=O)n(-c2ccccc2)n1C`, the “activity change, negative = inhibition” value was 4.84%.
With `COC(=O)CSc1nc2c(c(-c3ccco3)c1C#N)CCCC2`, the Potency is 12.6 µM (active).
The same measure, in the same setting: the value for `Cc1cccc(C)c1Nc1c(-c2ccc(N3CCOCC3)cc2)nc2ncccn12` was 12.6 µM (active).
Same read-out and setting: with `Cc1cccc(C(=O)Nc2ccccc2SCC2CSc3nc4ccccc4c(=O)n32)c1` (configuration not stated) the figure was 11.2 µM (active); with `O=C(COc1ccc(Br)cc1)Nc1cc(S(=O)(=O)N2CCCCC2)ccc1N1CCCCC1`, 5.62 µM (active); with `CCOC(=O)c1cnc2ccccc2c1NCCc1ccc(OC)c(OC)c1`, 11.2 µM (active).
In the case of `O=C(CCCO)NNc1c2ccccc2nc2ccccc12`, the Potency is 11.2 µM (active).
On the same count and under the same terms, the value for `c1ccc2c(c1)Nc1cc3ccccc3cc1S2` was 5.01 µM (active).
The same measure, in the same setting: with `Cc1cc(OCC(=O)N[C@@H](CSCc2ccccc2)C(=O)O)c2c(C)c(C)c(=O)oc2c1` the figure was 14.1 µM (active); with `O=C(O)CCCCCNc1nc(-c2ccccc2)nc2ccccc12`, 12.6 µM (active); with `CN(CCc1ccccn1)C(=O)c1ccc(OC2CCN(CCc3ccccc3)CC2)cc1`, 14.1 µM (active).
Still for that read-out and setting: the value for `N#CCc1nc(C(c2ccccc2)c2ccccc2)no1` was 7.94 µM (active).
As for `Cc1ccc(/C=N/NC(=O)CSc2nc3ccccc3c(=O)n2-c2ccccc2C)s1`, the Potency is 11.2 µM (active).
For `Cc1nnsc1C(=O)Nc1ccccc1`, the “activity change, negative = inhibition” value is 14.9%.
As to `O=C(N/N=C/c1cccn1-c1ccc([N+](=O)[O-])cc1)c1cccnc1`, the Potency was 10 µM (active).
For `CCOc1ccccc1CN1CCN(Cc2ccc3cccc(OC)c3n2)CC1CCO` (configuration not stated), the Potency is 14.1 µM (active).
On to `Cn1c(/C=C/c2ccc(Cl)cc2)c([N+](=O)[O-])c(=O)n(C)c1=O`, for which the Potency was 7.94 µM (active).
Same read-out and setting: the value for `CCOC(=O)CCC(=O)Nc1ncnc2c1C(c1ccccc1)c1c(ccc3ccccc13)O2` (configuration not stated) was 8.91 µM (active); that for `CN1CCN(c2ccccc2NC(=O)c2cccc(OCc3ccccc3)c2)CC1` was 7.94 µM (active).
